Test results as given in PubChem BioAssay AID588413 (Sanford-Burnham Center for Chemical Genomics, 2011).
About 2,500 (0.74%) of roughly 340,000 compounds were called active. Many of the other results were omitted from the sample, so actives are more common in it than they were. Values without a mark were called inactive.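 How the source made its calls: active means inhibition above about 55% (limit read from the data); inactive means the rest.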

Test: Gli-Sufu pathway antagonists, primary screen, luciferase luminescence, Sufu-KO-LIGHT cells, uHTS (AID 588413);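 further: 0% = DMSO-treated cells and 100% = wells with medium but no cells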
Details: Sufu-KO-LIGHT fibroblasts, Gli luciferase reporter luminescence; at 5 µM; stronger effect = higher value

SMILES	inhibition
NC(=O)CC(NC(=O)Cc1ccc(Br)cc1)c1ccc(NC2CC3CCC2C3)c([N+](=O)[O-])c1 (stereo not given)	19%
COc1ccc(NC(=O)CCC(=O)Nc2cc(OC)c(NC(=O)c3ccco3)cc2OC)c(OC)c1	15.2%
O=C(COc1cccc(Cl)c1)NCc1ccccc1	5.34%
CC(C)(C)c1ccc(Oc2ccc(N)cc2)cc1	76.2% (active)
CCOc1ccc(NC(=S)N2CCCCCC2)cc1	-2.25%
O=c1c2ccccc2nc2n1C(CSCc1ccccc1)CS2 (stereo not given)	41.5%
Cc1ccc(O)c(NC(=S)NC(=O)COc2ccc(Br)cc2)c1	-1.7%
COc1ccc(OC)c(NC(=O)c2sc3nc(C)cc(C)c3c2N)c1	-3.47%
COc1ccc2cc(C3=CC(=O)C[C@H](c4ccc5c(c4)OCO5)C3)ccc2c1	-5.21%
CCN(Cc1cc2cc(C)ccc2[nH]c1=O)S(=O)(=O)c1ccccc1	0.68%
O=C(CN1CCN(S(=O)(=O)c2cc(Cl)ccc2Cl)CC1)c1ccc(O)c(O)c1	58.2% (active)
CCC1=[N+]([O-])C(C)(/C(C)=N\O)N(O)C1(C)C (stereo not given)	17.9%
Cc1nn(C(C)C(=O)NCCC2=CCCCC2)c(=O)c2nn(-c3ccccc3)c(C)c12 (stereo not given)	3.02%
c1ccc(-n2nnnc2N2CCOCC2)cc1	94.8% (active)
COc1ccc(C(=O)NC2CC(C)(C)Cc3c2cnn3-c2ccccc2C)o1 (stereo not given)	3.2%
Cc1cc(C(=O)NCCc2ccc(Cl)cc2)n(-c2ccccc2)n1	-16.3%
CCNCCC(=O)N1c2ccccc2Sc2ccc(NC(=O)OCC)cc21	26.4%
CCCCOC(=O)CNc1nnc(SCC(=O)OCC)[nH]c1=O	-6.62%
CC[n+]1c(C)n(-c2ccccc2)c2ccc(NC(C)=O)cc21	76.3% (active)
Cc1ccccc1C1=N/C(=C/c2cccnc2)C(=O)O1	-7.01%
Cc1ccc(O)c(NC(=O)COc2cc(C)ccc2C)c1	63.9% (active)
C=CCn1c(Oc2ccc(C(=O)OC)cc2)nc2c1c(=O)n(C)c(=O)n2C	1.23%
COC[C@@H]1NS(=O)(=O)c2ccc(Br)cc2O[C@H]1c1ccccc1	15.6%

SMILES	inhibition
Cn1ccsc1=NC(=O)c1cc(S(=O)(=O)N2CCOCC2)ccc1Cl	-4.66%
CCCCNC(=O)C1CCC(CNS(=O)(=O)c2ccc(NC(C)=O)cc2)CC1 (stereo not given)	-6.13%
O=S(=O)(Nc1cc(S(=O)(=O)N2CCOCC2)ccc1N1CCCC1)c1cccs1	5.7%
COc1ccccc1-c1nnc2n1N=C(c1ccc(OC(F)F)c(OCC3CC3)c1)CS2	23.1%
CCN(CC(=O)Nc1ccccc1C(F)(F)F)C(=O)C1CCN(C(=O)Nc2ccccc2)CC1	7.33%
Cc1ccccc1CS(=O)(=O)CC1(O)CCN(C(=O)c2cccc(C(F)(F)F)c2)CC1	0.32%
COc1cccc(-n2nc(C(=O)N3CCN(Cc4ccccc4)CC3)c3ccccc3c2=O)c1	11%
COc1cccc2cc(C(N)=O)/c(=N\NC(=O)c3ccccc3)oc12	61.3% (active)
CCC1([N+](=O)[O-])COC(c2ccc(C(C)C)cc2)OC1 (stereo not given)	-31.9%
Cc1ccc(S(=O)(=O)NC(C)C(=O)Nc2ccccc2C(=O)N2CCCC2)cc1 (stereo not given)	95% (active)
COCCCN(C(=O)CSCc1ccc(C)cc1)c1c(N)n(Cc2ccccc2)c(=O)[nH]c1=O	-6.23%
O=C1/C(=C/c2ccc(F)cc2)SC(=S)N1CCCC(=O)N1CCCCC1CCO (stereo not given)	-14.7%
O=C(CN(CC1CCCO1)C(=O)CNS(=O)(=O)c1ccc(F)cc1)NCc1ccco1 (stereo not given)	0.03%
Cc1cc(N2C(=O)C(=O)/C(=C(/O)c3ccccc3)C2c2cccc(Br)c2)no1 (stereo not given)	7.53%
Cc1cc(C(=O)CSc2nc(N)cc(=O)[nH]2)c(C)n1-c1cccc(F)c1	56.6% (active)
CCOc1ccc(C(=O)Nc2nccs2)cc1[N+](=O)[O-]	-24.3%
COc1cccc(/C=N/NC(=O)c2[nH]nc3c2CCc2ccccc2-3)c1O	81.1% (active)
CC(NC(=O)C1CCC(CNc2c(N3CCOCC3)c(=O)c2=O)CC1)c1ccccc1 (stereo not given)	-5.64%
CC(=O)N1CCC(C(=O)Nc2nc(-c3ccccc3)ns2)CC1	-14.5%
O=C(C1CCCO1)N1CCN(C(=S)NC2CC2)CC1 (stereo not given)	-11.3%
COc1cc(C(F)(F)F)nc2c(Br)c(C(C)(C)C)nn12	4.44%
CC(=O)OC(C)C[N+](C)(C)C (stereo not given)	15.8%
